Measurements as given in PubChem BioAssay AID504648 (National Center for Advancing Translational Sciences (NCATS), 2011).
The campaign covered roughly 390,000 compounds. About 610 (0.16%) were called active. About 4% were inconclusive and are not listed. This is one part of a sample in which actives are shown more often than they occur. The call rests on the fitted dose curve; in most records, active means well fitted inhibition curve with a large enough effect; inconclusive means small, poorly fitted or top-dose-only effect, or effect the other way, or another doubt; inactive means no such curve, though single readings can be large or run the other way.

Test: Nrf2 qHTS screen for inhibitors: counterscreen for cytotoxicity
Details: A549 ARE-Fluc cells, CellTiter-Fluor viability, 18-24 h; series mostly up to 46 µM; activity change, negative = cytotoxicity: at the top concentration
Description: NIH Molecular Libraries Probe Production Network [MLPCN]
NIH Chemical Genomics Center [NCGC]
Assay Provider: Shyam Biswal, Johns Hopkins University
Nrf2 is a transcription factor that maintains cellular redox homoestasis and protects cells from xenobiotics. Nrf2 binds to the antioxidant response element (ARE) to induce gene expression of a broad spectrum of genes that encode for antioxidants. […] Finding a small molecule that act as an inhibitor of Nrf2 function would represent a novel therapeutic target that could lead to improvement in survival of patients undergoing chemo- and/or radio- therapy.
So here we implemented a counterscreen to weed out the cytotoxic compounds.
1. Shibata, T., et al., Genetic Alteration of Keap1 Confers Constitutive Nrf2 Activation and Resistance to Chemotherapy in Gallbladder Cancer. Gastroenterology, 2008.
2. Sjoblom, T., et al., The consensus coding sequences of human breast and colorectal cancers. Science, 2006. 314(5797): p. 268-74.
NCGC Assay Protocol Summary:
A concentration-response assay was performed with A549 ARE_Fluc cells which are suspended in 5% FBS OPTI-MEM. Five uL were dispensed into 1536-well white TC-treated plate using the Kalypsys dispenser to achieve a density of 5000 cells/well in all columns except column 1. The plate is incubated at 37deg C at 5% CO2 for 2 hours before 23 nL of compounds are added with the Kalypsys pin tool equipped with a 1,536-pin array containing 10-nL slotted pins (FP1S10, 0.457-mm diameter, 50.8 mm long; V&P Scientific). The control compounds Budesonide and Staurosporine are both added at a concentration of 2mM and Budesonide is also added as a 1:10 titration, starting at 200uM, to achieve dose-response. After an 18-24 hour incubation at 37deg C at 5% CO2, 5ul of medium is added to column 1. Afterwards 1ul of 5x of CellTiter-Fluor (Promega) is added to every well. The plate is then incubated at 37deg C at 5% CO2 for 30 minutes before they are read on the ViewLux (Perkin Elmer) for a fluorescent read Ex=405(10)/Em=525(10) for a 3 second exposure, 2x binning, and high gain. Then 3 uL of 3x BugLite is dispensed into all wells and the plate is incubated at ambient room temperature for 15 minutes. Afterwards another ViewLux read is performed using the clear filter to get a luminescent read with the settings of 40 second exposure, 2x binning, and high gain. Cytotoxicity is assessed through the first fluorescent read and then biochemical activity against Nrf2 is measured in the luminescent read.
On the % scale 0 is the no-effect control and ±100 the full control effect; potency means the concentration at half of the fitted maximal effect.

| SMILES | activity change, negative = cytotoxicity | Potency |
| --- | --- | --- |
| COc1ccc(C2Nc3ccccc3C(=O)N2Cc2ccccc2)cc1COc1ccc(C(N)=O)cc1 (configuration not stated) | – | inactive |
| C=CC(=O)Nc1ccc(Nc2ccnc(Nc3ccc(N4CCN(C)CC4)cc3)n2)cc1 | – | 9.2 µM (active) |
| O=C(/C=C/c1ccc([N+](=O)[O-])o1)NNC(=O)c1ccc(F)cc1 | – | 14.6 µM (active) |
| CN=C1C=C/C(=N/N=c2\ccn(O)cc2C)C=C1C | – | 16.4 µM (active) |
| Cc1cc2nc(NC(=O)c3ccc(S(=O)(=O)N4CCOCC4)cc3)sc2cc1C | -1.39% (inactive) | – |
| COc1cc(Cl)c(C)cc1NC(=O)CCc1nc2cccnc2n1Cc1cccs1 | -8.95% (inactive) | – |
| O=C(NNC(=O)c1cccc(S(=O)(=O)Nc2ccc(Cl)cc2)c1)c1ccc(=O)[nH]c1 | 7.7% (inactive) | – |
| CCN(CC)c1nc(C#N)nc(OC)n1 | -1.26% (inactive) | – |
| CCN1/C(=C/C(=S)Nc2ccccc2)Sc2ccccc21 | – | 16.4 µM (active) |
| O=S(=O)(Nc1cccc2cccnc12)c1cccc2cccnc12 | -15.4% (inactive) | – |
| Cc1ccccc1OCCSc1nc2ccc(NC(=O)c3ccco3)cc2s1 | -0.577% (inactive) | – |
| COC(=O)C(CC(C)C)NS(=O)(=O)c1cc(Br)ccc1Br (configuration not stated) | 0.0452% (inactive) | – |
| CCOc1ccc(NC(=O)c2c(NCc3cccc(OC)c3OC)sc3c2CCC3)cc1 | -1.02% (inactive) | – |
| Cc1c(C)n(Cc2ccc(Cl)cc2)c2ccc(C(=O)NCCc3ccc(S(N)(=O)=O)cc3)cc12 | -0.406% (inactive) | – |
| COc1cccc2c1C(=O)c1c(O)c3c(c(O)c1C2=O)CC(O)(C(C)=NNC(=O)c1ccc(Cl)c(Cl)c1)CC3OC1CC(N)C(O)C(C)O1 (configuration not stated) | – | 11.6 µM (active) |
| CCOc1ccc(CC(=O)NCCc2csc3nc(-c4ccccc4F)nn23)cc1 | 2.29% (inactive) | – |
| Cc1ccc(-c2nc3ccccn3c2Nc2ccc(F)cc2)o1 | -3.31% (inactive) | – |
| O=C(Nc1cccc2cccnc12)C(F)(F)F | 3.12% (inactive) | – |
| COc1cccc(OC2=NS(=O)(=O)c3ccccc32)c1 | 8.49% [at 65.3 µM] (inactive) | – |
| Cc1ccc(CN2CCCn3nc(C(=O)NCc4ccccc4Cl)cc3C2=O)cc1 | 1.39% (inactive) | – |
| COc1cccc(C(=O)NC2CCN(C#N)CC2)c1 | -3.16% (inactive) | – |
| O=C(CNC(=O)c1ccc(Cl)cc1Cl)OC(C(=O)Nc1cc(C(F)(F)F)ccc1Cl)c1ccccc1 (configuration not stated) | 4.24% (inactive) | – |
| COc1ccc(C2=NC(c3ccncc3)=Nc3ccc(Br)cc3N2)cc1 | 4.44% (inactive) | – |
| NS(=O)(=O)c1ccc2nc(NC(=O)COc3ccccc3)sc2c1 | 5.87% (inactive) | – |

| SMILES | activity change, negative = cytotoxicity | Potency |
| --- | --- | --- |
| Cc1cc2c(s1)c1cnn(Cc3cc(F)c(Cl)cc3Cl)c(=O)c1n2C | – | inactive |
| Cc1ccc(NC(=S)N2CCN(c3ncccn3)CC2)cc1C | 7.48% (inactive) | – |
| NS(=O)(=O)c1ccc(-c2ccc(/C=C3\SC(=O)NC3=O)o2)cc1 | – | 11.6 µM (active) |
| COc1ccc(C(CCN2CCOCC2)c2c(OC)cc(OC)c3c2OC(=O)CC3c2ccc(OC)cc2)cc1 (configuration not stated) | -15.8% (inactive) | – |
| O=C(CCC1N=C2c3ccccc3N=C(SCc3ccccc3F)N2C1=O)NCCc1ccccc1 (configuration not stated) | -0.915% (inactive) | – |
| CCOc1ccc(N=Cc2c(O)n(-c3cccc(C)n3)c(=O)c3ccccc23)cc1 | – | 18.4 µM (active) |
| N#CN1CCC(NS(=O)(=O)c2cccc(F)c2)C1 (configuration not stated) | 2.73% (inactive) | – |
| CCOc1ccc(NC(=O)C(CC(C)C)N2Cc3ccccc3C2=O)cc1 (configuration not stated) | -1.04% (inactive) | – |
| O=C(O)C1CC=CC2CCN(C3CCCCC3)C(=O)C21 (configuration not stated) | -2.71% (inactive) | – |
| Cc1cc(Nc2cc(N3CCN(C)CC3)nc(Sc3ccc(NC(=O)C4CC4)cc3)n2)n[nH]1 | -6.27% (inactive) | – |
| CC(C)c1ccc(NC(=O)Cn2c3ncccc3c(=O)n2-c2ccccc2)cc1 | -8.64% (inactive) | – |
| CN(C)c1ccc(C(=O)NCC(=O)OC(C(=O)Nc2cc(C(F)(F)F)ccc2Cl)c2ccccc2)cc1 (configuration not stated) | 7.11% (inactive) | – |
| CCOc1ccc(NC(=O)CSc2nnc3c(n2)[nH]c2ccc(S(=O)(=O)N4CCOCC4)cc23)cc1 | 5.87% (inactive) | – |
| CN(C)c1ccc(Nc2c3c4c(cccc4n(C)c2=O)C(=O)c2ccccc2-3)cc1 | – | 14.6 µM (active) |
| COc1ccc(NC(=O)CSc2nc3ccccc3n2CC(=O)N2CCCCC2C)cc1 (configuration not stated) | 2.61% (inactive) | – |
| Cc1ccc(OCCSc2nc(-c3cccs3)nc3cc(=O)[nH]n23)cc1Cl | 23.5% (inactive) | – |
| Cc1ccc(-c2nc(SCc3ccc(Br)cc3)n3[nH]c(=O)cc3n2)cc1 | 12.3% (inactive) | – |
| COc1ccc(-c2nc(S(=O)(=O)c3ccccc3)c(N3CCCCC3)o2)cc1 | 3.31% (inactive) | – |
| CCOc1cc(-c2nnc(SCC(=O)NC3CCCC3)nc2-c2ccc(OC)c(OCC)c2)ccc1OC | – | inactive |
| COc1ccccc1NC(=O)CSC1=Nc2ccccc2C2=NC(CC(=O)NCc3cccs3)C(=O)N12 (configuration not stated) | 0.335% (inactive) | – |
| Cc1cc2c(s1)c1cnn(Cc3c(F)cccc3Cl)c(=O)c1n2C | -1.2% (inactive) | – |
| CCn1cc(/C=C2/SC(=S)NC2=O)c(C)n1 | – | 18.4 µM (active) |
| COc1ccccc1CNc1ccc(-c2nc(-c3ccccc3C)no2)cc1[N+](=O)[O-] | -0.21% (inactive) | – |
